In PubChem BioAssay AID435019 (Southern Research Specialized Biocontainment Screening …, 2010):
The campaign covered roughly 2,300 compounds. About 1,200 (52%) were called active. The set was probably picked from earlier hits. Some of the results follow. Results with a measured potency or affinity are listed apart. Unmarked numbers belong to inactive results. No rule for the calls is given here.

Assay: mammalian cell cytotoxicity, dose response, cytotoxicity control for M. tuberculosis inhibitor project (AID 435019);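 also: 0% = background wells and 100% = vehicle-treated cells; lower values mean fewer viable cells so more cytotoxicity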
Settings: cytotoxicity counter-screen; series mostly up to 40 µM; viability: at the top concentration

Row | Compound | viability [%]
1 | C=CCN(CC(=O)c1sc(C(=O)OCC)nc1C)c1cccc(Br)c1 | 91.5
2 | CCCCOC(=O)c1ccc(O)cc1 | 95
3 | [O-][n+]1c2ccccc2c2n1CCN1CCOC21c1ccc(Cl)cc1 (configuration not stated) | 85.2
4 | Cc1nonc1NC(=O)CSc1ccc(-c2ccccc2)nn1 | 90.2
5 | O=C(OCC(=O)c1cccs1)C1=COCCO1 | 98.4
6 | COC(=O)COc1ccc(-c2nn(C)c(=O)c3ccccc23)cc1 | 93.7
7 | CCCCn1nc(C(=O)Nc2ccccc2N2CCCC2)c2ccccc2c1=O | 82.5
8 | COc1cc(CNC(=O)CCCCCCC(C)C)ccc1O | 93
9 | COC(=O)Cn1nc(-c2ccccc2)c2cc(Cl)ccc21 | 88
10 | CC1=CC(=O)NP(=O)(Oc2ccc3ccccc3c2)N1 (configuration not stated) | 93.5
11 | CC(=O)Oc1ccc2occ(C(=O)c3cccs3)c2c1 | 102
12 | Nc1nc2ccccc2n1/N=C/c1ccc(Br)cc1 | 95.2
13 | CC(C)(C)Nc1nc(NC(C)(C)C)nc(-n2ccnc2)n1 | 90.2
14 | CCOC(=O)CNC(=O)CNC(=O)c1nn(-c2ccc(OC)c(Cl)c2)c(=O)c2ccccc12 | 99
15 | CCOC(=O)c1ccc(-n2c(CCC(=O)O)ccc2-c2cccs2)cc1 | 96.7
16 | CC(C)OC(=O)c1ccc(N)cc1 | 102
17 | CCc1ccc(NC2=NCC(c3ccccc3)S2)cc1 (configuration not stated) | 87.4
18 | CC(C)OC(=O)c1ccc(NC(=S)NC(=O)c2cncc(Br)c2)cc1 | 94.2
19 | Cc1[nH]nc(SCC(=O)NCc2ccccc2)c1[N+](=O)[O-] | 90.9
20 | COc1ccc(-c2ccc(-c3noc(C(C)C)n3)c(OC)n2)cc1 | 81.4
21 | Cc1ccc(C(=O)C2CCN(CC(=O)Nc3nc(C)cs3)CC2)cc1 | 83.6
22 | Cc1ccc(Cl)cc1NC(=O)CN1CCN(S(=O)(=O)N2CCOCC2)CC1 | 90.4
23 | CCCCNC(=S)N/N=C/c1cccc(OCC)c1O | 95.4

Row | Compound | viability [%]
24 | CCOC(=O)CN[C@H]1CCC2C3CC=C4C[C@@H](O)CC[C@]4(C)C3CC[C@@]21C (some centres not stated) | 95.8
25 | Cc1ccc(C(=O)ONc2ccc(N=O)cc2)cc1 | 89.5
26 | COc1ccc(NC(NC(=O)c2ccc(OC)cc2)C(Cl)(Cl)Cl)cc1 (configuration not stated) | 85.7
27 | CCOC(=O)c1nn(-c2ccc(C)cc2)c2nc(Nc3ccccc3)cc(=O)n12 | 94.8
28 | Cn1nc([N+](=O)[O-])nc1Sc1ccc(C(C)(C)C)cc1 | 84.8
29 | Cn1cnc(Sc2ncnc3nc[nH]c23)c1[N+](=O)[O-] | 82.1
30 | Cc1cc(C)n(-c2cc(C(C)(C)C)nc3c(-c4ccccc4)cnn23)n1 | 85
31 | Cc1cc(-c2nnc3n2CCCCC3)c(C)n1-c1ccccc1 | 90.5
32 | C/C(=N\N(Cc1ccccc1)c1ccccc1)c1ccncc1 | 88.6
33 | CCOC(=O)CSc1nnc(-c2ccc(S(=O)(=O)NCc3cccs3)cc2)o1 | 100
34 | Cn1c(=S)c2[nH]c(SCCN3CCCC3)nc2n(C)c1=O | 93
35 | CCOC(=O)CNc1ccc(C(=O)OCC)cc1[N+](=O)[O-] | 102
36 | CCCc1cc(C(N)=S)ccn1 | 94.8
37 | CCCn1c(=N)n(CC(=O)c2ccc(OCC(=O)OC)cc2)c2ccccc21 | 97.9
38 | Cc1ccc(S(=O)(=O)N2CCC(C(=O)OCc3ccccc3)CC2)cc1C | 96.3
39 | CCOC(=O)C1=NOC(CNc2ncc(C(F)(F)F)cc2Cl)C1 (configuration not stated) | 97.5
40 | NC(=O)c1cccn1-c1ncc(C(F)(F)F)cc1Cl | 106
41 | CCOC(=O)c1ccc(N=C2SC(C(=O)Nc3ccc(C(=O)O)cc3)CC(=O)N2Cc2cccs2)cc1 (configuration not stated) | 90.3
42 | Cc1cc(C2=NNC(=NC3CCCCC3)SC2)c(C)n1-c1c(C)n(C)n(-c2ccccc2)c1=O | 98.9
43 | S=C(NCCN1CCOCC1)N/N=C/c1cccs1 | 89.9
44 | Cc1ccc(C)c2nc(N3CCCC3)c(C#N)cc12 | 91.6
45 | Cc1nc(SCC(=O)NC2CCCCC2)[nH]c(=O)c1C | 95.2
46 | CC1CCCC(C)N1C(=O)COC(=O)c1cc(-c2cccs2)nn1-c1ccccc1 (configuration not stated) | 101

Row | Compound | viability [%]
47 | CCOC(=O)COc1ccc(C2CC(C)=NN2c2ccccc2)cc1 (configuration not stated) | 96.7
48 | O=C(CCN1C(=O)C2C3C=CC(C3)C2C1=O)Oc1ccc2ccccc2c1 (configuration not stated) | 94.8
49 | O=C(COC(=O)C1CCN(c2ccc(C(F)(F)F)cn2)CC1)Nc1ccc(F)cc1[N+](=O)[O-] | 95.2
50 | O=C(Cc1ccc(Nc2nc3ccc(Br)cc3[nH]2)cc1)NCCc1cccs1 | 86.8
51 | Brc1cccc2sc(N3CCN(c4ccccc4)CC3)nc12 | 85.2
52 | Cc1[nH]n(S(=O)(=O)Cc2ccccc2)c(=O)c1N=Nc1ccccc1Cl | 105
53 | CN1CCN(c2c(F)cc3c(=O)c(C(=O)O)cn4c3c2OCN4C)CC1 | 98.7
54 | C=C(C)C1CC=C(CN2CCN(Cc3ccccc3)CC2)CC1 (configuration not stated) | 93.8
55 | Cc1cccc(C2=N/C(=C\c3cccs3)C(=O)O2)c1 | 104
56 | Cn1c(=O)c2[nH]c(-c3ccc(S(=O)(=O)O)cc3)nc2n(C)c1=O | 94.3
57 | C=CCOC(=O)COc1ccc2c(C)c(CC)c(=O)oc2c1 | 99.1
58 | C/C(CCc1ccc2c(c1)OCO2)=N\NC(=S)NC(C)C | 81.8
59 | Cc1ccc(/C=N/NC(=S)NC(C)C)o1 | 97.9
60 | CCCCCCC[N+](CC)(CC)CCCCc1ccc(Cl)cc1 | 89.3
61 | COc1cc(/C=N/N2CCOCC2)ccc1OCc1ccc(Cl)cc1 | 85.8
62 | COc1ccc(N=Cc2c(OC)ccc3ccccc23)cc1 | 90
63 | COc1ccccc1/C=C/C(=O)Nc1ccc(S(=O)(=O)Nc2cc(C)on2)cc1 | 91.3
64 | Cc1cn(-c2ccc(Br)cc2)[nH]c1=O | 96.3
65 | CN(C(=O)COC(=O)c1ccc([N+](=O)[O-])cc1Cl)C1CCCCC1 | 101
66 | COc1ccccc1N(O)C1CC(=O)N(c2ccc(Br)cc2)C1=O (configuration not stated) | 94.8
67 | O=C(OCC(=O)c1c[nH]c2ccccc12)c1cc(Br)ccc1O | 94.9
68 | COc1cccc(COC(=O)c2ccc3c(=O)n4c(nc3c2)CCC4)c1OC | 83
69 | C=CCn1c(N)cc(=O)nc1SC(CC)C(=O)Nc1ccc(C(C)=O)cc1 (configuration not stated) | 102

Row | Compound | viability [%]
70 | NC(=O)c1ccc(N=Cc2ccc([N+](=O)[O-])s2)cc1 | 80.4
71 | CCN(CC)C(=S)SSC(=S)N(CC)CC | 85.7
72 | C/C(=C\C(=O)c1ccccc1)Nc1ccc(Cl)c(Br)c1 | 99.4
73 | O=C(CSCC(=O)Nc1ccc2ccccc2c1)NCc1ccccc1 | 105
74 | COC(=O)C(C)Oc1cc(C)ccc1COc1ccc(-n2nc(C)n(C(F)F)c2=O)cc1 (configuration not stated) | 87.3
75 | Cc1[nH]n(-c2ccccc2)c(=S)c1C=NCCCN=Cc1c(C)[nH]n(-c2ccccc2)c1=S | 96.7
76 | CC1=NN(c2ccccc2)C(=O)/C1=C\c1c(C)[nH]n(-c2ccccc2)c1=O | 83.9
77 | O=C(NC1CCN(C(=O)N2c3ccccc3Sc3ccccc32)CC1)c1ccccc1F | 86.3
78 | Oc1ccc(/C=N/NC(=S)N2CCOCC2)cc1 | 84.3
79 | CC1CCN(c2nc(Cl)nc(Nc3ccc([N+](=O)[O-])cc3)n2)CC1 | 88.8
80 | O=c1c2cc(Br)cc(Br)c2oc2nc3n(c(=O)c12)CCCS3 | 100
81 | Cc1ccc(C2=NNC3(CCOC(C)(C)C3)S2)cc1 (configuration not stated) | 106
82 | Cc1cccc2c1N(CCCOc1ccc(C(C)(C)C)cc1)C(=O)C2=O | 84
83 | CCOc1ccc(N/C(C)=C/C(=O)c2ccc3c(c2)OCCO3)cc1 | 97.4
84 | Cc1ccc(NN=C2c3ccccc3-c3ccccc32)cc1 | 92
85 | CC1(c2nnc(-c3ccncc3)o2)CC(c2ccccc2)=NO1 (configuration not stated) | 92.3
86 | Cc1ccnc(NC(=O)COc2ccc3c(c2)CCC3)c1 | 97.4
87 | O=C1C(Cl)=C(N2CCOCC2)C(=O)N1c1cccc(Cl)c1 | 91.6
88 | O=C(CN1CCN(c2ccc(F)cc2)CC1)N1CCC(Cc2ccccc2)CC1 | 85.5
89 | COc1ccc(/C=N/OCC(=O)OCC(=O)N(C)c2ccccc2)cc1 | 91.8
90 | O=C1C2C(c3ccccc3)(C(=O)N1c1ccc(Cl)cc1)C2(c1ccccc1)c1ccccc1 (configuration not stated) | 90.5
91 | CC1(c2ccc(OC(F)F)cc2)NC(=O)N(CC(=O)c2ccc3c(c2)OCO3)C1=O (configuration not stated) | 93.4
92 | COc1ccc(NC2(c3ccc(Cl)cc3)C(=O)c3ccccc3C2=O)cc1 | 94.8

Row | Compound | viability [%]
93 | COC(=O)CCn1c(C)cc(C(=O)COc2ccccc2C(N)=O)c1C | 81.6
94 | c1ccc(-c2ccccc2OCCCCn2ccnc2)cc1 | 80.4
95 | CCCc1cc2c(cc1NC(=O)c1ccccc1Cl)OCO2 | 91.1
96 | CCCn1nnnc1NC(=O)c1ccc(C)cc1Cl | 90.1
97 | Nc1nc(-c2cccc(F)c2)cs1 | 87.4
98 | NC1=NC[C@H](Cc2ccc(O)cc2)N1CCc1cccc2ccccc12 | 85
99 | N#CC1=C(N)NC(SCC(=O)c2ccccc2)=C(C#N)C12CCCC2 | 82.1
100 | CCOC(=O)CSC1=C(C#N)C(c2ccc(C)cc2)C2=C(CCCC2=O)N1 (configuration not stated) | 95.6
101 | CCOC(=O)CSc1nnc(NC(=O)c2ccc3c(c2)OCO3)s1 | 93.7
102 | C=C(C)C1CCC(C)=C1COC(=O)Nc1ccccc1 (configuration not stated) | 81.2
103 | CC(C)C(=O)Nc1cccc(-c2nc3ccccc3c(=O)o2)c1 | 101
104 | Cc1ccc(C(=O)OCc2nnc(-c3ccccc3)o2)s1 | 94.3
105 | CCOC(=O)c1ccc(N2CC(O)=C(c3nc4ccccc4c(=O)[nH]3)C2=N)cc1 | 94.1
106 | O=C(CSc1nn(-c2ccc(F)cc2)c(=S)s1)NCC1CCCO1 (configuration not stated) | 92.4
107 | Cc1nn(-c2ccccc2)c(Cl)c1/C=N/NC(=O)c1ccc(CNc2ccccc2)o1 | 96.3
108 | Cc1ccc(C(=O)CCC(=O)OCC(=O)Nc2c(C)nn(-c3ccccc3)c2C)cc1 | 101
109 | CCOC(=O)C(/C=C(\C#N)C(=O)OCC)=C(/N)N1CCN(c2ccc(Cl)cc2)CC1 | 90.8
110 | CCN1CCN(c2oc(COc3ccc(-c4ccccc4)cc3)nc2C#N)CC1 | 81.5
111 | Clc1ccc(-c2cc3ccccc3nc2N2CCCC2)cc1 | 85.9
112 | O=C1C2C(C(=O)N1/N=C/c1ccc([N+](=O)[O-])o1)C1C=CC2C12CC2 (configuration not stated) | 99
